Experimental data reported in PubChem BioAssay AID1159580 (chemical genetic matrix, 2015).
Where “and” joins values, the source holds several entries; their conditions need not be identical. Identical values can stand only once. In all, about 5,500 compounds went through this assay and about 2,000 (36%) were called active. Not shown: some 18% with an inconclusive outcome. No stated cut-off is given here; in the data, active means normalized growth mostly below about 0.91 (no sharp cut-off); inconclusive means no clear call, values can overlap the other calls; inactive means mostly above about 0.92. This is one part of the list.

Experiment: chemical genetic growth profiling, strain panel (AID 1159580);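 further: tested at 20 µM; growth read once vehicle control cultures reached saturation at 30 °C; 1 = growth at the plate median or of vehicle wells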
Conditions: S. cerevisiae deletion strains, growth OD

Measured: normalized growth

COc1c2ccoc2c(OC)c2oc(=O)ccc12
inactive: locus YAL013W, strain DEP1, stronger effect = lower value 0.978 | locus YAL021C, strain ccr4, stronger effect = lower value 0.94 | locus YAL026C, strain drs2, stronger effect = lower value 0.953 | locus YAL030W, strain snc1, stronger effect = lower value 0.978 | locus YBL061C, strain skt5, stronger effect = lower value 0.974 | locus YBR009C, strain hhf1, stronger effect = lower value 0.923 | locus YBR021W, strain FUR4, stronger effect = lower value 0.901 | locus YBR171W, strain sec66, stronger effect = lower value 0.975 | locus YBR229C, strain ROT2, stronger effect = lower value 0.945 | locus YBR231C, strain swc5, stronger effect = lower value 0.966 | locus YBR279W, strain paf1, stronger effect = lower value 0.939 | locus YCL011C, strain gbp2, stronger effect = lower value 0.934 | locus YCL029C, strain bik1, stronger effect = lower value 0.965 | locus YCL061C, strain MRC1, stronger effect = lower value 0.944 | locus YCL069W, strain vba3, stronger effect = lower value 0.979 | locus YCR088W, strain abp1, stronger effect = lower value 0.997 | locus YDL005C, strain med2, stronger effect = lower value 0.989 | locus YDL035C, strain GPR1, stronger effect = lower value 0.929 | locus YDL040C, strain nat1, stronger effect = lower value 0.996 | locus YDL074C, strain BRE1, stronger effect = lower value 0.934 | locus YDL101C, strain DUN1, stronger effect = lower value 0.959 | locus YDL134C, strain PPH21, stronger effect = lower value 0.983 | locus YDL185W, strain tfp1, stronger effect = lower value 0.941 | locus YDR001C, strain nth1, stronger effect = lower value 0.97 | locus YDR069C, strain doa4, stronger effect = lower value 0.982 | locus YDR137W, strain rgp1, stronger effect = lower value 0.991 | locus YDR150W, strain NUM1, stronger effect = lower value 0.991 | locus YDR159W, strain sac3, stronger effect = lower value 1.02 | locus YDR162C, strain NBP2, stronger effect = lower value 0.884 | locus YDR297W, strain sur2, stronger effect = lower value 0.978 | locus YDR318W, strain mcm21, stronger effect = lower value 0.966 | locus YDR334W, strain swr1, stronger effect = lower value 0.938 | locus YDR388W, stronger effect = lower value 0.966 | locus YDR502C, strain sam2, stronger effect = lower value 0.97 | locus YEL003W, strain gim4, stronger effect = lower value 0.949 | locus YEL037C, strain rad23, stronger effect = lower value 0.976 | locus YEL061C, strain CIN8 (second series), stronger effect = lower value 0.972 | locus YEL061C, strain CIN8, stronger effect = lower value 0.977 | locus YER016W, strain bim1, stronger effect = lower value 0.99 | locus YER110C, stronger effect = lower value 0.96 | locus YER111C, strain swi4, stronger effect = lower value 0.987 | locus YER155C, strain BEM2, stronger effect = lower value 1.01 | locus YER167W, strain BCK2, stronger effect = lower value 0.97 | locus YFR010W, strain ubp6, stronger effect = lower value 0.968 | locus YGL078C, strain dbp3, stronger effect = lower value 0.987 | locus YGL086W, strain mad1, stronger effect = lower value 0.969 | locus YGL167C, strain pmr1, stronger effect = lower value 0.964 | locus YGL173C, strain kem1, stronger effect = lower value 0.979 | locus YGL227W, strain vid30, stronger effect = lower value 0.997 | locus YGL240W, strain doc1, stronger effect = lower value 0.969 | locus YGL248W, strain PDE1, stronger effect = lower value 0.96 | locus YGL253W, strain hxk2, stronger effect = lower value 0.959 | locus YGR078C, strain PAC10, stronger effect = lower value 0.962 | locus YGR135W, strain pre9, stronger effect = lower value 0.999 | locus YGR252W, strain gcn5, stronger effect = lower value 0.91 | locus YHR013C, strain ard1, stronger effect = lower value 0.912 | locus YHR027C, strain rpn1, stronger effect = lower value 0.959 | locus YHR030C, strain SLT2, stronger effect = lower value 0.99 and 0.993 | locus YHR079C, strain IRE1 (second series), stronger effect = lower value 0.983 | locus YHR079C, strain IRE1, stronger effect = lower value 0.989 | locus YHR094C, strain hxt1, stronger effect = lower value 0.98 | locus YHR129C, strain ARP1, stronger effect = lower value 0.981 | locus YHR142W, strain chs7, stronger effect = lower value 0.882 | locus YHR200W, strain rpn10, stronger effect = lower value 0.936 | locus YIL066C, strain RNR3, stronger effect = lower value 0.946 | locus YIL073C, strain SPO22, stronger effect = lower value 0.954 | locus YIL125W, strain kgd1, stronger effect = lower value 0.984 | locus YIR030C, strain dcg1, stronger effect = lower value 0.979 | locus YJL092W, strain hpr5, stronger effect = lower value 0.964 | locus YJL095W, strain BCK1 (second series), stronger effect = lower value 0.969 | locus YJL095W, strain BCK1, stronger effect = lower value 0.913 and 0.989 | locus YJL115W, strain asf1, stronger effect = lower value 0.959 | locus YJL129C, strain trk1, stronger effect = lower value 1.02 | locus YJL134W, strain LCB3, stronger effect = lower value 0.983 | locus YJL154C, strain vps35, stronger effect = lower value 0.983 | locus YJL166W, strain qcr8, stronger effect = lower value 0.96 | locus YJL168C, strain set2, stronger effect = lower value 0.989 | locus YJL187C, strain SWE1 (second series), stronger effect = lower value 0.959 | locus YJL187C, strain SWE1, stronger effect = lower value 0.951 | locus YJR066W, strain TOR1, stronger effect = lower value 0.939 | locus YJR075W, strain HOC1, stronger effect = lower value 0.964 | locus YKL009W, strain mrt4, stronger effect = lower value 0.956 | locus YKL068W, stronger effect = lower value 0.996 | locus YKL085W, strain MDH1 (second series), stronger effect = lower value 0.987 | locus YKL085W, strain MDH1, stronger effect = lower value 0.987 | locus YKL160W, strain elf1, stronger effect = lower value 0.933 | locus YKL190W, strain CNB1, stronger effect = lower value 0.985 | locus YKR001C, strain vps1, stronger effect = lower value 0.905 | locus YKR026C, strain gcn3, stronger effect = lower value 0.99 | locus YKR091W, strain srl3, stronger effect = lower value 0.991 | locus YLL001W, strain dnm1, stronger effect = lower value 0.909 | locus YLL026W, stronger effect = lower value 0.979 | locus YLL041C, strain sdh2, stronger effect = lower value 0.981 | locus YLR027C, strain aat2, stronger effect = lower value 0.975 | locus YLR039C, strain RIC1, stronger effect = lower value 0.964 | locus YLR058C, strain SHM2, stronger effect = lower value 0.959 | locus YLR102C, strain apc9, stronger effect = lower value 0.979 | locus YLR113W, strain HOG1, stronger effect = lower value 1.05 | locus YLR221C, strain rsa3, stronger effect = lower value 0.983 | locus YLR262C, strain YPT6 (second series), stronger effect = lower value 0.969 | locus YLR262C, strain YPT6, stronger effect = lower value 1.05 | locus YLR268W, strain sec22, stronger effect = lower value 0.921 | locus YLR320W, strain mms22, stronger effect = lower value 0.945 | locus YLR330W, strain CHS5, stronger effect = lower value 0.963 | locus YLR342W, strain FKS1, stronger effect = lower value 0.99 | locus YLR357W, strain rsc2, stronger effect = lower value 1.06 | locus YLR370C, strain arc18, stronger effect = lower value 0.988 | locus YLR384C, strain iki3, stronger effect = lower value 0.991 | locus YLR418C, strain cdc73, stronger effect = lower value 0.932 | locus YML016C, strain PPZ1, stronger effect = lower value 0.948 | locus YML032C, strain rad52, stronger effect = lower value 0.951 | locus YML124C, strain tub3, stronger effect = lower value 0.974 | locus YMR058W, strain fet3, stronger effect = lower value 0.921 | locus YMR078C, strain ctf18, stronger effect = lower value 0.969 | locus YMR125W, strain sto1, stronger effect = lower value 0.994 | locus YMR129W, stronger effect = lower value 0.986 | locus YMR205C, strain PFK2, stronger effect = lower value 0.913 | locus YMR223W, strain ubp8, stronger effect = lower value 0.974 | locus YMR231W, strain pep5, stronger effect = lower value 0.991 | locus YMR263W, strain SAP30, stronger effect = lower value 0.973 | locus YMR307W, strain GAS1, stronger effect = lower value 0.956 | locus YNL067W, strain RPL9B, stronger effect = lower value 0.999 | locus YNL128W, strain TEP1, stronger effect = lower value 0.932 | locus YNL153C, strain GIM3, stronger effect = lower value 0.947 | locus YNL183C, strain NPR1, stronger effect = lower value 0.939 | locus YNL209W, strain ssb2, stronger effect = lower value 0.958 | locus YNL233W, strain BNI4, stronger effect = lower value 0.946 | locus YNL250W, strain rad50, stronger effect = lower value 0.988 | locus YNL271C, strain bni1, stronger effect = lower value 0.983 | locus YNL298W, strain CLA4, stronger effect = lower value 0.929 | locus YNL307C, strain MCK1, stronger effect = lower value 0.949 | locus YNL322C, strain KRE1 (second series), stronger effect = lower value 0.986 | locus YNR049C, strain mso1, stronger effect = lower value 0.993 | locus YNR052C, strain pop2, stronger effect = lower value 1 | locus YOL006C, strain TOP1, stronger effect = lower value 0.691 | locus YOL012C, strain htz1 0.85 | locus YOL147C, strain pex11, stronger effect = lower value 0.984 | locus YOR001W, strain rrp6, stronger effect = lower value 0.978 | locus YOR061W, strain CKA2, stronger effect = lower value 0.931 | locus YOR069W, strain VPS5, stronger effect = lower value 0.994 | locus YOR070C, strain gyp1, stronger effect = lower value 0.951 | locus YOR080W, strain dia2, stronger effect = lower value 0.992 | locus YOR083W, strain WHI5, stronger effect = lower value 0.943 | locus YOR106W, strain vam3, stronger effect = lower value 0.875 | locus YOR136W, strain idh2, stronger effect = lower value 0.959 | locus YOR144C, strain elg1, stronger effect = lower value 0.969 | locus YOR231W, strain MKK1, stronger effect = lower value 0.962 | locus YOR265W, strain rbl2, stronger effect = lower value 0.979 | locus YOR270C, strain vph1, stronger effect = lower value 0.815 | locus YOR290C, strain snf2, stronger effect = lower value 0.876 | locus YOR316C, strain cot1, stronger effect = lower value 0.948 | locus YPL051W, strain arl3, stronger effect = lower value 0.928 | locus YPL055C, strain LGE1, stronger effect = lower value 0.868 | locus YPL240C, strain hsp82, stronger effect = lower value 0.939 | locus YPL241C, strain CIN2, stronger effect = lower value 0.993 | locus YPL256C, strain CLN2, stronger effect = lower value 1.08 | locus YPR119W, strain clb2, stronger effect = lower value 0.997 | locus YPR141C, strain kar3, stronger effect = lower value 0.98 | locus YPR163C, strain tif3, stronger effect = lower value 0.948 | locus YPR167C, strain met16, stronger effect = lower value 0.983 | strain wtn01, stronger effect = lower value 0.91
active: locus YBR023C, strain chs3, stronger effect = lower value 0.888 | locus YCL016C, strain dcc1, stronger effect = lower value 0.876 | locus YDL192W, strain arf1, stronger effect = lower value 0.911 | locus YDR101C, strain arx1, stronger effect = lower value 0.904 | locus YDR195W, strain ref2 1.26 [resistant] | locus YDR335W, strain msn5, stronger effect = lower value 0.91 | locus YDR392W, strain spt3, stronger effect = lower value 0.724 | locus YER015W, strain faa2, stronger effect = lower value 0.912 | locus YER155C, strain BEM2 (second series), stronger effect = lower value 0.835 | locus YJL164C, strain tpk1, stronger effect = lower value 0.912 | locus YLR258W, strain gsy2, stronger effect = lower value 0.907 | locus YLR371W, strain rom2, stronger effect = lower value 0.84 | locus YML120C, strain ndi1, stronger effect = lower value 0.901 | locus YNL071W, strain lat1, stronger effect = lower value 0.915 | locus YNL248C, strain rpa49, stronger effect = lower value 0.849 | locus YOR184W, strain ser1, stronger effect = lower value 0.871 | locus YPL078C, strain atp4, stronger effect = lower value 0.882 | locus YPL106C, strain sse1, stronger effect = lower value 0.832
